This passage reports outcome and AC50 results from PubChem BioAssay (EPA / NIEHS).

One may read the AC50 as the midpoint of the concentration-response curve, whichever way the signal moves.

Some compounds were tested as several samples or in several runs, with calls that do not always agree. Activity calls are given as the source filed them. How the source made its calls: active means hit-call score of the fitted dose curve at least 0.9, where 1 is the maximum; inactive means score below 0.9.

Read-out in test [1]: Interferon-gamma inducible Protein 10 (IP10), CXCL10 (gene 3627)
Put plainly: BSK_hDFCGF_IP10: BioMAP Diversity Plus: hDFCGF Assay for Interferon-gamma inducible Protein 10 (IP10) Biomarker Activity (AID 2283053). As to conditions: primary human foreskin fibroblasts; actives raise or lower the signal. An outline of the steps: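 Primary human foreskin fibroblasts exposed to chemicals for 24 h. IP-10 measured by ELISA; changes fitted bidirectionally against DMSO baseline.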

Read-out in test [2]: Urokinase-type plasminogen activator receptor (uPAR), PLAUR (gene 5329)
In words: BSK_CASM3C_uPAR: BioMAP Diversity Plus: CASM3C Assay for Urokinase-type plasminogen activator receptor (uPAR) Biomarker Activity (AID 2283054).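 Further: cell-surface uPAR protein level quantified by ELISA.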 As to conditions: primary human coronary artery smooth muscle cells; actives raise or lower the signal.

Read-out in test [3]: Vascular cell adhesion molecule 1 (VCAM1), VCAM1 (gene 7412)
Put plainly: BSK_CASM3C_VCAM1: BioMAP Diversity Plus: CASM3C Assay for Vascular cell adhesion molecule 1 (VCAM1) Biomarker Activity (AID 2283055).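 Further: VCAM-1 protein level quantified by ELISA on the cells.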 As to conditions: primary human coronary artery smooth muscle cells; actives raise or lower the signal.

Read-out in test [4]: Collagen III, COL3A1 (gene 1281)
In words: BSK_hDFCGF_CollagenIII: BioMAP Diversity Plus: hDFCGF Assay for Collagen III Biomarker Activity (AID 2283056). The following applies: primary human foreskin fibroblasts; actives raise or lower the signal. The gist of the method: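 Cells: human foreskin fibroblasts, primary. Dosing followed by 24 h incubation, then ELISA for collagen III. Both increases and decreases scored relative to DMSO.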

Read-out in test [5]: Epidermal growth factor receptor (EGFR), EGFR (gene 1956)
Put plainly: BSK_hDFCGF_EGFR: BioMAP Diversity Plus: hDFCGF Assay for Epidermal growth factor receptor (EGFR) Biomarker Activity (AID 2283057). As to conditions: primary human foreskin fibroblasts; actives raise or lower the signal. An outline of the steps: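 Primary human foreskin fibroblasts (hDFCGF system), sampled 24 h after dosing; EGFR quantified by ELISA. Bidirectional fit relative to DMSO baseline; SRB total-protein staining in parallel cultures for cytotoxicity.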

Read-out in test [6]: Interleukin-8 (IL8), CXCL8 (gene 3576)
Put plainly: BSK_hDFCGF_IL8: BioMAP Diversity Plus: hDFCGF Assay for Interleukin-8 (IL8) Biomarker Activity (AID 2283058). As to conditions: primary human foreskin fibroblasts; actives raise or lower the signal. The gist of the method:
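IL-8 levels from compound-treated primary human fibroblasts were read by ELISA at 24 h, with DMSO serving as baseline for bidirectional fitting.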

Test [7] can be described thus: BSK_hDFCGF_Proliferation: Cell Proliferation Assessment in the BioMAP Diversity Plus: hDFCGF Assay (AID 2283059).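 Further: curves fitted for both rise and fall of signal versus DMSO baseline.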 The following applies: primary human foreskin fibroblasts. The gist of the method:
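Primary human foreskin fibroblasts, sub-confluent; […]; 10% TCA fix, 0.1% SRB stain, A560 total protein. Gain/loss fitted bidirectionally vs DMSO control.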

Read-out in test [8]: Macrophage colony-stimulating factor (MCSF), CSF1 (gene 1435)
In words: BSK_hDFCGF_MCSF: BioMAP Diversity Plus: hDFCGF Assay for Macrophage colony-stimulating factor (MCSF) Biomarker Activity (AID 2283060). The following applies: primary human foreskin fibroblasts; actives raise or lower the signal. An outline of the steps:
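M-CSF levels, determined by ELISA, are taken at 24 h after dosing human skin fibroblasts. Responses in either direction are fitted with DMSO serving as the baseline.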

A short description of test [9]: BSK_hDFCGF_SRB: Viability Assessment in the BioMAP Diversity Plus: hDFCGF Assay (AID 2283061).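 Further: cells exposed to compound for 24 h before the read.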 The following applies: primary human foreskin fibroblasts. The gist of the method: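 Cells were dosed with test chemical, cultured 24 h, fixed with 10% TCA, then stained with 0.1% SRB and read at 560 nm. The fibroblasts were human foreskin primary cells, and DMSO served as baseline.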

Read-out in test [10]: TIMP metallopeptidase inhibitor 1 (TIMP1), TIMP1 (gene 7076)
Put plainly: BSK_hDFCGF_TIMP1: BioMAP Diversity Plus: hDFCGF Assay for TIMP metallopeptidase inhibitor 1 (TIMP1) Biomarker Activity (AID 2283062). The following applies: primary human foreskin fibroblasts; actives raise or lower the signal. The gist of the method: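 Fibroblasts from human foreskin are treated with test chemical and harvested at 24 h. TIMP-1 is quantified by ELISA, and gain or loss of signal is scored against DMSO.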

Read-out in test [11]: Monokine induced gamma interferon (MIG), CXCL9 (gene 4283)
Put plainly: BSK_hDFCGF_MIG: BioMAP Diversity Plus: hDFCGF Assay for Monokine induced gamma interferon (MIG) Biomarker Activity (AID 2283063). The following applies: primary human foreskin fibroblasts; actives raise or lower the signal. The gist of the method:
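MIG signal, determined by ELISA, reflects 24 h chemical exposure of human skin primary fibroblasts. DMSO serves as negative control and baseline.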

Read-out in test [12]: Matrix Metallopeptidase 1 (MMP1), MMP1 (gene 4312)
In words: BSK_hDFCGF_MMP1: BioMAP Diversity Plus: hDFCGF Assay for Matrix Metallopeptidase 1 (MMP1) Biomarker Activity (AID 2283064). The following applies: primary human foreskin fibroblasts; actives raise or lower the signal. The gist of the method:
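Primary human foreskin fibroblasts in the hDFCGF system were dosed with test chemical, and MMP1 was measured by ELISA 24 h later. Values come from bidirectional curve fitting against the DMSO baseline.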

Read-out in test [13]: Vascular cell adhesion molecule 1 (VCAM1), VCAM1 (gene 7412)
In words: BSK_hDFCGF_VCAM1: BioMAP Diversity Plus: hDFCGF Assay for Vascular cell adhesion molecule 1 (VCAM1) Biomarker Activity (AID 2283065).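 On AC50: VCAM-1 protein level quantified by ELISA after 24 h chemical exposure.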 The following applies: primary human foreskin fibroblasts; actives raise or lower the signal. The gist of the method:
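Cells are dosed, cultured for 24 h, then VCAM-1 is quantified by ELISA; signal increases and decreases are both fitted relative to DMSO.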

Read-out in test [14]: Plasminogen activator inhibitor-1 (PAI1), SERPINE1 (gene 5054)
In words: BSK_hDFCGF_PAI1: BioMAP Diversity Plus: hDFCGF Assay for Plasminogen activator inhibitor-1 (PAI1) Biomarker Activity (AID 2283066). The following applies: primary human foreskin fibroblasts; actives raise or lower the signal. An outline of the steps:
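Human foreskin fibroblast primary cells, 24 h chemical exposure; PAI-1 measured by ELISA. Bidirectional fitting relative to DMSO; parallel cultures stained with SRB for total protein to flag overt cytotoxicity.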

Read-out in test [15]: Intercellular Adhesion Molecule 1 (ICAM1), ICAM1 (gene 3383)
In words: BSK_KF3CT_ICAM1: BioMAP Diversity Plus: KF3CT Assay for Intercellular Adhesion Molecule 1 (ICAM1) Biomarker Activity (AID 2283067). The following applies: primary human keratinocytes with fibroblasts; actives raise or lower the signal. The gist of the method:
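Dose the keratinocyte/fibroblast co-culture, wait 24 h, measure ICAM-1 by ELISA, then fit increases or decreases against DMSO. Cytotoxicity is checked in parallel cultures by SRB total-protein staining.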

Read-out in test [16]: Interferon-gamma inducible Protein 10 (IP10), CXCL10 (gene 3627)
Put plainly: BSK_KF3CT_IP10: BioMAP Diversity Plus: KF3CT Assay for Interferon-gamma inducible Protein 10 (IP10) Biomarker Activity (AID 2283068). The following applies: primary human keratinocytes with fibroblasts; actives raise or lower the signal. An outline of the steps: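 In a primary skin co-culture of keratinocytes and fibroblasts, IP-10 is quantified by ELISA at 24 h after dosing. SRB staining of parallel wells monitors overt toxicity. Curves are fitted both directions against DMSO.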

The nature of test [17]: BSK_KF3CT_SRB: Viability Assessment in the BioMAP Diversity Plus: KF3CT Assay (AID 2283069).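 Further: total protein by sulforhodamine B staining as a cytotoxicity measure.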 As to conditions: primary human keratinocytes with fibroblasts. An outline of the steps: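 Human primary keratinocyte plus foreskin fibroblast co-culture exposed to chemicals for 24 h. Total protein measured by 0.1% sulforhodamine B staining after 10% TCA fixation, read at 560 nm; bidirectional fitting versus DMSO baseline.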

Read-out in test [18]: Interleukin-1 alpha (IL1a), IL1A (gene 3552)
In words: BSK_KF3CT_IL1a: BioMAP Diversity Plus: KF3CT Assay for Interleukin-1 alpha (IL1a) Biomarker Activity (AID 2283070). As to conditions: primary human keratinocytes with fibroblasts; actives raise or lower the signal. An outline of the steps:
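Human keratinocyte plus foreskin fibroblast primary co-culture, sampled 24 h after chemical dosing. IL-1a measured by ELISA; responses fitted bidirectionally against DMSO baseline (negative control), so gain or loss of signal both count.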

Read-out in test [19]: TIMP metallopeptidase inhibitor 2 (TIMP2), TIMP2 (gene 7077)
In words: BSK_KF3CT_TIMP2: BioMAP Diversity Plus: KF3CT Assay for TIMP metallopeptidase inhibitor 2 (TIMP2) Biomarker Activity (AID 2283071). As to conditions: primary human keratinocytes with fibroblasts; actives raise or lower the signal. The gist of the method:
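Co-culture of human primary keratinocytes and foreskin fibroblasts, measured 24 h after chemical dosing. TIMP-2 quantified by ELISA and fitted in both directions relative to DMSO. Cytotoxicity checked in parallel cultures by SRB total-protein staining.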

Read-out in test [20]: Transforming growth factor beta 1 (TGFb1), TGFB1 (gene 7040)
In words: BSK_KF3CT_TGFb1: BioMAP Diversity Plus: KF3CT Assay for Transforming growth factor beta 1 (TGFb1) Biomarker Activity (AID 2283072). As to conditions: primary human keratinocytes with fibroblasts; actives raise or lower the signal. An outline of the steps: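 Human keratinocyte/foreskin fibroblast co-culture; TGF-b1 measured by ELISA 24 h after dosing, fitted bidirectionally versus DMSO. Cytotoxicity checked in parallel cultures by total protein (SRB staining, 560 nm).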

As to `Cc1cccc(OP(=O)(Oc2cccc(C)c2)Oc2cccc(C)c2)c1`, the result in [1], in [2], in test [3], in [4], in test [5] and in [6] was inactive. Also, the outcome in test [7], in test [9], in test [10], in [11], in test [12] and in test [13] was inactive. For the same compound, the outcome in [15], in test [16], in test [17], in test [18], in test [19] and in test [20] was inactive. Moreover, the AC50 was 4780 nM (active) in [8] and 47.3 nM (active) in test [14].

For the compound `CCOC(=O)C(SP(=S)(OC)OC)c1ccccc1` (stereo unspecified), the outcome in [1], in test [2], in test [5], in test [6], in test [9] and in test [10] was inactive. For the same compound, the outcome in test [11], in test [12], in [14], in test [16], in test [17] and in test [18] was inactive. Also, the result in test [19] was inactive. Further, the AC50 in [3] was 20000 nM (active); in [4] it was 10200 nM (active); in test [7] it was 26400 nM (active); in test [8], 7090 nM (active); in test [20] it was 20000 nM (active).

In the case of `O=C(Cc1ccccc1)OCCc1ccccc1`, the outcome in [1], in test [2], in test [3], in [4], in [5] and in [6] was inactive. For the same compound, the result in test [7], in test [8], in test [10], in test [11], in [12] and in [13] was inactive. Besides, the outcome in test [14], in [16], in test [17], in test [18] and in [19] was inactive.

Regarding `Oc1c(Cl)cc(Cl)cc1Cl`, the outcome in test [1], in test [2], in [3], in test [4], in test [5] and in test [6] was inactive. The result in test [7], in test [8], in test [9], in test [10], in test [11] and in test [12] was inactive. The result in test [13], in test [14], in test [15], in test [16], in test [17] and in [18] was inactive. Besides, the result in [19] and in test [20] was inactive.

In the case of `CCCCOC(=O)COC(=O)c1ccccc1C(=O)OCCCC`, the result in test [1], in [2], in [3], in [4], in test [5] and in test [6] was inactive. Moreover, the result in [7], in test [8], in test [10], in test [11], in test [12] and in [14] was inactive. Moreover, the outcome in [15], in test [16], in test [17], in test [18] and in [19] was inactive. Besides, the AC50 in test [7] is 20000 nM (active).

Turning to `[Cl][Sn]([c]1ccccc1)([c]1ccccc1)[c]1ccccc1`, the AC50 in test [1] is 86.1 nM (active); in test [2] it was 351 nM (active); in test [3], 396 nM (active); in test [4], 500 nM (active); in test [6], 123 nM (active); in [7] it was 54.2 nM (active). Moreover, the AC50 in [8] is 166 nM (active); in test [9] it was 233 nM (active); in test [10], 158 nM (active); in test [11], 85.5 nM (active); in test [12] it was 103 nM (active); in [13], 99.6 nM (active). The AC50 is 114 nM (active) in test [14]; 334 nM (active) in test [15]; 140 nM (active) in [16]; 183 nM (active) in test [17]; 127 nM (active) in test [18]; 209 nM (active) in test [19]. Also, in test [20], the AC50 is 62.2 nM (active). For the same compound, the outcome in [5] was inactive.

For `Oc1ccc(Cc2ccc(O)cc2)cc1`, the outcome in test [1], in test [2], in [3], in test [4], in test [5] and in [6] was inactive. Besides, the outcome in test [7], in [8], in [9], in test [10], in test [11] and in test [12] was inactive. Besides, the outcome in test [14], in test [16], in test [17], in [18], in test [19] and in test [20] was inactive.
